Tau FP inhib – qHTS for Inhibitors of Tau Fibril Formation, Fluorescence Polarization. actives 0.39% (n = 280,000). Microtubule-associated protein tau (Homo sapiens), P10636. K18 P301L tau heparin fibrillization, Alexa594 FP, 6 h. Potency, µM (highest dose often 57.7 µM), for the others: top-dose activity, negative = inhibition, hits mostly inhibitors. AID 1468, 2008; also: nearly all actives have a fitted effect of over 55% in size
Target sequence (P10636 561-689 P618L limits assumed): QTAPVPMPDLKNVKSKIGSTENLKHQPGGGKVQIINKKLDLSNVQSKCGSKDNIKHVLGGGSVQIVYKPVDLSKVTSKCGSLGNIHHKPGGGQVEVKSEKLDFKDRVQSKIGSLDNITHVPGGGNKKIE
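Read-out: fluorescence polarization of Alexa 594-labeled tau (0.24 uM), 555 nm excitation, 632 nm emission. Mixtures held 15 uM unlabeled K18 P301L, compound and 20 uM heparin, pH 7 acetate buffer, incubated 6 hr at 37 C.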
TRb-SRC2 inh – qHTS for Inhibitors of the Interaction of Thyroid Hormone Receptor and Steroid Receptor Coregulator 2. Thyroid hormone receptor beta (Homo sapiens), P10828. TRbeta-SRC2 peptide binding, fluorescence polarization; receptor liganded with 1 µM T3. Potency, µM (series often up to 106 µM), for inactives: at the top dose activity change, negative = inhibition, most hits filed as inhibitors. actives 0.065% (n = 280,000). AID 1469, 2008;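 also: plate controls were bound peptide for no effect and peptide without receptor for full effect; nearly all actives have a fitted effect of over 50% in size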
Target sequence (P10828 whole entry, looked up): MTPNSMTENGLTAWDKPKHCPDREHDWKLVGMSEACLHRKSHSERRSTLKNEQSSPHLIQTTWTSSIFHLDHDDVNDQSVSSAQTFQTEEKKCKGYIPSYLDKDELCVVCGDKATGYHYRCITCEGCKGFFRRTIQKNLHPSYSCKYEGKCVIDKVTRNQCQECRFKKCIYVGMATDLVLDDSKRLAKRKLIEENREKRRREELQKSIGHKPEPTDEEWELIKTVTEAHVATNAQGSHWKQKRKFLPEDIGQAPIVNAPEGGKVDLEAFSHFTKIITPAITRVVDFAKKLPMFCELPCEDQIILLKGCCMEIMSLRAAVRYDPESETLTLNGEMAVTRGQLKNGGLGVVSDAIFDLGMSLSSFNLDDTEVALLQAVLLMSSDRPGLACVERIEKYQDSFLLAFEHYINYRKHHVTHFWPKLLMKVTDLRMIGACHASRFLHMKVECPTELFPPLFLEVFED
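Fluorescence polarization of 20 nM Texas Red SRC2 peptide (20-aa NR interaction domain) bound to 0.6 uM human TRb ligand-binding domain, with 1 uM T3, after 5 hr at ambient temperature; inhibition seen as decreased polarization.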
TR SRC2 fluor cs – Total Fluorescence Counterscreen for Inhibitors of the Interaction of Thyroid Hormone Receptor and Steroid Receptor Coregulator 2. TRb/SRC2 Texas Red total fluorescence interference. Potency, µM (titrated, usually from 106 µM), for inactives: top-dose fluorescence change, negative = quenching. actives 0.29% (n = 280,000). AID 1479, 2009; active = well fitted curve in either direction with a large enough effect; inconclusive = small, poorly fitted or top-dose-only effect
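Flags fluorescent or light-absorbing compounds by total fluorescence, S + 2P, at 555 nm excitation and 632 nm emission. Mixture: 20 nM Texas Red SRC2 peptide, 0.6 uM human TRb LBD, 1 uM T3, 5% DMSO; compound exposure 5 h at ambient temperature.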
Tau fluor counter – Counterscreen qHTS for Inhibitors of Tau Fibril Formation, Fluorescence Polarization; Potency, µM (top dose mostly 57.7 µM), for inactives: at the top dose activity change, negative = decrease; tau K18 P301L Alexa594 fluorescence, heparin fibrillization; actives 0.93% (n = 280,000); also: nearly all actives have a fitted effect of over 55% in size
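Human K18 P301L tau (15 uM unlabeled plus 0.24 uM Alexa 594-labeled, final) in 100 mM sodium acetate pH 7 was mixed with compound and 20 uM heparin and incubated 6 hr at 37 C.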
Tau ThT inhib – qHTS for Inhibitors of Tau Fibril Formation, Thioflavin T Binding. recombinant tau K18 P301L, heparin-induced fibrillization, ThT fluorescence. actives 2.1% (n = 270,000). Potency, µM (titrated, usually from 57.4 µM), for inactives: at the highest dose activity, negative = inhibition, actives largely listed as inhibitors; also: nearly all actives have a fitted effect of over 55% in size
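Fibril formation assay: tau K18 P301L at 15 uM with trace Alexa 594 label, heparin inducer 20 uM, pH 7 sodium acetate buffer, 37 C for 6 hr; endpoint ThT signal.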
Starred values were filed as active, the others as inactive; [ ] = dose if it differs, or a comment. In the library only some 3.1% were active in any assay of this set; here they are far more common. Unless noted, calls follow the shape of the dose curve; as a rule, active = well fitted curve in the direction sought with a large enough effect; inconclusive = small, poorly fitted or top-dose-only effect, or another doubt; inactive = no such curve, though single readings can be large; an effect the other way counts as inactive or inconclusive. Unless noted, % is scaled to controls: 0 for no effect and ±100 for the full control effect; potency is read from the fitted curve at half-maximal effect.

What do the screens show for `O=C(CN1C(=O)COc2ccc(S(=O)(=O)N3CCOCC3)cc21)NCc1ccccn1`?
Tau FP inhib: 3%; TRb-SRC2 inh: -10%; TR SRC2 fluor cs: -3%; Tau fluor counter: 8%

What do the screens show for `O=C(NC1CCCCC1)C(=S)N1CCOCC1`?
Tau FP inhib: -3%; TRb-SRC2 inh: 3%; TR SRC2 fluor cs: 4%; Tau fluor counter: 0%; Tau ThT inhib: -4%

How did CC(=O)Nc1sc(N)nc1-c1ccccc1 do in these assays?
Tau FP inhib: -1%; TRb-SRC2 inh: 4%; TR SRC2 fluor cs: 0%; Tau fluor counter: -5%; Tau ThT inhib: -14%

What do the screens show for `CC1(C)CC(=O)C(CC2=C(O)CC(C)(C)CC2=O)C(=O)C1`?
Tau FP inhib: 28µM*; TRb-SRC2 inh: -11%; TR SRC2 fluor cs: -2%; Tau fluor counter: -22%; Tau ThT inhib: 14µM*

How did O=c1/c(=C\c2cccc(O)c2)sc2nc(-c3ccccc3)c(-c3ccccc3)n12 do in these assays?
Tau FP inhib: 25µM*; TRb-SRC2 inh: 0%; TR SRC2 fluor cs: -3%; Tau fluor counter: inconclusive; Tau ThT inhib: 11µM*

Results for COC/C=C/C1=CC2=CC(=O)C(C)(OC(=O)c3cnc4ccccc4n3)C(=O)C2=CN1Cc1ccc(OC)cc1 (configuration not stated) ?
Tau FP inhib: inconclusive; TRb-SRC2 inh: 0%[11.2 µM]; TR SRC2 fluor cs: -4%[11.2 µM]; Tau fluor counter: inconclusive; Tau ThT inhib: 13µM*

Results for Cc1ccc(OCC(=O)Nc2ccc3nc(SCC(=O)N4CCOCC4)sc3c2)cc1 ?
Tau FP inhib: -1%; TRb-SRC2 inh: 0%; TR SRC2 fluor cs: 4%; Tau fluor counter: -27%; Tau ThT inhib: -7%

Results for O=C1c2ccccc2C(=O)c2c(NCc3cccnc3)cccc21 ?
Tau FP inhib: 1%; Tau fluor counter: -24%; Tau ThT inhib: inconclusive

How did COc1ccccc1N1CCN(C(=O)CN2C(=O)COc3ccc(S(=O)(=O)N4CCCC4)cc32)CC1 do in these assays?
Tau FP inhib: 8%; TRb-SRC2 inh: -7%; TR SRC2 fluor cs: 1%; Tau fluor counter: -16%; Tau ThT inhib: -10%

What do the screens show for `C/C(=C\C(=O)c1cccnc1)Nc1ccc(O)cc1`?
Tau FP inhib: -1%; TRb-SRC2 inh: 14µM*; TR SRC2 fluor cs: 21%; Tau fluor counter: -17%; Tau ThT inhib: inconclusive

Results for Cc1ccc(C)c(N=Nc2ccc(O)c3ncccc23)c1 ?
Tau FP inhib: 15%; TRb-SRC2 inh: -7%; TR SRC2 fluor cs: 1%; Tau fluor counter: -26%; Tau ThT inhib: inconclusive

How did COC1=C/C(=C/c2c(O)c(C#N)c3ccccn23)C=CC1=O do in these assays?
Tau FP inhib: -11%; TRb-SRC2 inh: 0%; TR SRC2 fluor cs: 1%; Tau fluor counter: -21%; Tau ThT inhib: 14µM*

What do the screens show for `O=C(CCNc1ccc(Cc2ccncc2)cc1)c1ccc([N+](=O)[O-])cc1`?
Tau FP inhib: -3%; TRb-SRC2 inh: -6%; TR SRC2 fluor cs: -7%; Tau fluor counter: 7.9µM*[quencher]; Tau ThT inhib: 10µM*

What do the screens show for `CCOc1ccc(C2=NC(c3cccs3)=Nc3ccc(CC)cc3N2)cc1OCC`?
Tau FP inhib: 2%; TRb-SRC2 inh: -4%; TR SRC2 fluor cs: -2%; Tau fluor counter: -29%; Tau ThT inhib: -11%

Results for COc1ccc(Nc2ncc(C(=O)Nc3ccc(F)cc3F)c3ccccc23)cc1 ?
Tau FP inhib: inconclusive; TRb-SRC2 inh: 2%; TR SRC2 fluor cs: -2%; Tau fluor counter: 11µM*[quencher]; Tau ThT inhib: inconclusive

How did O=C(Nc1cc(Oc2ccc(Cl)cc2)cc([N+](=O)[O-])c1)c1ccco1 do in these assays?
Tau FP inhib: -24%; TRb-SRC2 inh: -2%; TR SRC2 fluor cs: -2%; Tau fluor counter: 7.1µM*[quencher]; Tau ThT inhib: -7%

What do the screens show for `CN(C)c1ccc(N=Nc2nc3ccccc3n2C)cc1`?
Tau FP inhib: inconclusive; TRb-SRC2 inh: 6%; TR SRC2 fluor cs: -2%; Tau fluor counter: 13µM*[quencher]; Tau ThT inhib: 0.5µM*

How did CC1(OC(=O)c2ccc(Cl)nc2)C(=O)C=C2C=C(c3ccsc3)OC=C2C1=O (configuration not stated) do in these assays?
Tau FP inhib: -4%; TRb-SRC2 inh: 5%; TR SRC2 fluor cs: 1%; Tau fluor counter: -16%; Tau ThT inhib: inconclusive

How did COc1ccc(CNC(=O)CN2C(=O)COc3ccc(S(=O)(=O)Nc4ccccc4)cc32)cc1 do in these assays?
Tau FP inhib: 4%; TRb-SRC2 inh: -7%; TR SRC2 fluor cs: -1%; Tau fluor counter: inconclusive; Tau ThT inhib: -7%

What do the screens show for `CCc1ccc(NS(=O)(=O)c2ccc3[nH]cc(C(=O)NCCc4ccccc4)c(=O)c3c2)cc1`?
Tau FP inhib: inconclusive; TRb-SRC2 inh: -4%; TR SRC2 fluor cs: 1%; Tau fluor counter: 1%; Tau ThT inhib: 8%

What do the screens show for `NC(=S)N=Nc1c(O)[nH]c2ccccc12`?
Tau FP inhib: -5%; TRb-SRC2 inh: 2%; TR SRC2 fluor cs: -3%; Tau fluor counter: -17%; Tau ThT inhib: inconclusive

What do the screens show for `O=C=Nc1ccc(Cc2ccc(N=C=O)cc2)cc1`?
TRb-SRC2 inh: 3%[201 µM]; TR SRC2 fluor cs: 1%[201 µM]

What do the screens show for `CCC1=NNc2cccc3c(OC)ccc1c23`?
Tau FP inhib: inconclusive; TRb-SRC2 inh: -22%; TR SRC2 fluor cs: -18%; Tau fluor counter: inconclusive; Tau ThT inhib: 13µM*

How did CC(C)=CC[C@@H](O)C1=CC(=O)c2c(O)ccc(O)c2C1=O do in these assays?
Tau FP inhib: 13µM*; TRb-SRC2 inh: -3%; TR SRC2 fluor cs: 28µM*[quencher]; Tau fluor counter: inconclusive; Tau ThT inhib: 4.5µM*

What do the screens show for `COC(C/C=C\[C@@H](O)COCc1ccccc1)OC`?
Tau FP inhib: -1%; TRb-SRC2 inh: 1%; TR SRC2 fluor cs: -1%; Tau fluor counter: 0%; Tau ThT inhib: -2%

Results for COc1cc(O)c(C(=O)c2ccccc2)cc1O ?
Tau FP inhib: 14µM*; TRb-SRC2 inh: -7%; TR SRC2 fluor cs: -4%; Tau fluor counter: 13µM*[quencher]; Tau ThT inhib: 7.9µM*

How did Cc1c(/C=N/NC(=O)c2ccc(O)cc2)c2ccccn2c1C(=O)c1ccc(F)cc1 do in these assays?
Tau FP inhib: inconclusive; TRb-SRC2 inh: 6%; TR SRC2 fluor cs: -1%; Tau fluor counter: 16µM*[quencher]; Tau ThT inhib: inconclusive

Results for COc1cc(NC(=O)c2cc3c(Cl)nc4ccccc4c3s2)cc(OC)c1OC ?
Tau FP inhib: 8%; TRb-SRC2 inh: -5%; TR SRC2 fluor cs: -2%; Tau fluor counter: 8.9µM*[quencher]; Tau ThT inhib: inconclusive

Bioassay records deposited in PubChem BioAssay by National Center for Advancing Translational Sciences (NCATS).
